Among all 5,500 compounds or so, about 2,000 (36%) were called active. About 18% were inconclusive and are not listed. This is one part of the list. A number with no mark means an inactive call. Cut-off read from the data, not from the text of the source: active = normalized growth mostly below about 0.91 (no sharp cut-off); inconclusive = no clear call, values can overlap the other calls; inactive = mostly above about 0.92.
Assay: chemical genetic growth profiling, strain panel (AID 1159580);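 note: tested at 20 µM; growth read once vehicle control cultures reached saturation at 30 °C; 1 = growth at the plate median or of vehicle wells; lower values mean less growth of the strain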
Settings: growth OD

O/N=C\c1sccc1Oc1ccccc1
normalized growth (S. cerevisiae deletion strains, locus YAL013W, strain DEP1, active compounds read low): 0.964
normalized growth (S. cerevisiae deletion strains, locus YBR229C, strain ROT2, active compounds read low): 0.958
normalized growth (S. cerevisiae deletion strains, locus YCL061C, strain MRC1, active compounds read low): 0.942
normalized growth (S. cerevisiae deletion strains, locus YDL101C, strain DUN1, active compounds read low): 0.926
normalized growth (S. cerevisiae deletion strains, locus YDR150W, strain NUM1, active compounds read low): 0.953
normalized growth (S. cerevisiae deletion strains, locus YEL061C, strain CIN8, active compounds read low): 0.869 (active)
normalized growth (S. cerevisiae deletion strains, locus YGR078C, strain PAC10, active compounds read low): 0.952
normalized growth (S. cerevisiae deletion strains, locus YHR030C, strain SLT2, active compounds read low): 0.729
normalized growth (S. cerevisiae deletion strains, locus YHR087W, strain rtc3, active compounds read low): 1.01
normalized growth (S. cerevisiae deletion strains, locus YJL187C, strain SWE1, active compounds read low): 1.01
normalized growth (S. cerevisiae deletion strains, locus YJR043C, strain POL32, active compounds read low): 1
normalized growth (S. cerevisiae deletion strains, locus YJR075W, strain HOC1, active compounds read low): 0.978
normalized growth (S. cerevisiae deletion strains, locus YLR039C, strain RIC1, active compounds read low): 0.954
normalized growth (S. cerevisiae deletion strains, locus YLR058C, strain SHM2 (second series), active compounds read low): 0.997
normalized growth (S. cerevisiae deletion strains, locus YLR085C, strain ARP6, active compounds read low): 0.911
normalized growth (S. cerevisiae deletion strains, locus YLR262C, strain YPT6, active compounds read low): 0.931
normalized growth (S. cerevisiae deletion strains, locus YML094W, strain GIM5, active compounds read low): 0.927
normalized growth (S. cerevisiae deletion strains, locus YMR219W, strain ESC1, active compounds read low): 0.977
normalized growth (S. cerevisiae deletion strains, locus YMR263W, strain SAP30, active compounds read low): 0.968
normalized growth (S. cerevisiae deletion strains, locus YNL128W, strain TEP1, active compounds read low): 0.98
normalized growth (S. cerevisiae deletion strains, locus YNL153C, strain GIM3, active compounds read low): 0.905 (active)
normalized growth (S. cerevisiae deletion strains, locus YNL298W, strain CLA4 (second series), active compounds read low): 0.962
normalized growth (S. cerevisiae deletion strains, locus YNL322C, strain KRE1, active compounds read low): 0.988
normalized growth (S. cerevisiae deletion strains, locus YNR030W, strain Alg12, active compounds read low): 0.932
normalized growth (S. cerevisiae deletion strains, locus YOL006C, strain TOP1, active compounds read low): 0.795
normalized growth (S. cerevisiae deletion strains, locus YPL055C, strain LGE1, active compounds read low): 0.98
normalized growth (S. cerevisiae deletion strains, locus YPL241C, strain CIN2, active compounds read low): 0.917
normalized growth (S. cerevisiae deletion strains, locus YPR135W, strain CTF4, active compounds read low): 0.648
normalized growth (S. cerevisiae strains, strain wild type, active compounds read low): 0.953

Reference: PubChem BioAssay AID1159580 (chemical genetic matrix, 2015)
